# The list is not random: actives were taken first. Their share in the collection is about 19%.
# HT1080-NT tox: qHTS for induction of synthetic lethality in tumor cells producing 2HG: qHTS for the HT-1080-NT fibrosarcoma cell line; AID 686970, 2013; Potency, µM (top dose mostly 46.1 µM), for inactives: at the highest dose activity, negative = less viability, hits mostly cytotoxic; 360,000 tested, 1.6% active; HT-1080-NT fibrosarcoma viability, CellTiter-Glo ATP luminescence, 48 h;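 further: NT is the 2HG producing partner of a matched IDH1 knockdown line; potency means the concentration at half of the fitted maximal effect; 0% = DMSO-treated cells and -100% = media-only wells without cells; nearly all actives have a fitted effect of over 55% in size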
#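 Read-out is CellTiter-Glo luminescence after 10 minutes at room temperature, following 48 hours' compound treatment of HT-1080-NT cells (750 cells/well, RPMI, 5% FBS, 37 degrees C).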
# IL1B secr inh: qHTS for Inhibitors of Inflammasome Signaling: IL-1-beta AlphaLISA Primary Screen; activity change, % at 57.5 µM; THP-1 LPS/ATP IL-1B secretion, AlphaLISA, 16 h; stronger effect = lower value; 360,000 tested, 4.7% active; in the data active means activity change below about -50%; inconclusive means mostly about -30% to -49%
#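 Secreted IL-1B measured by AlphaLISA bead assay after 16 h compound exposure of THP-1 cells; compounds (final up to 57.5 uM) added 1 h before LPS (250 ng/mL) and ATP (1.25 mM) stimulation; lower signal means less secretion.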
# DT40 TDP1 CPT: qHTS for Inhibitors of human tyrosyl-DNA phosphodiesterase 1 (TDP1): qHTS in cells in presence of CPT; chicken DT40 Tdp1-/-;hTDP1 cells + 20 nM CPT, ATP luminescence, 48 h; Potency, µM (highest dose often 46.2 µM), for inactives: top-dose activity change, negative = growth inhibition, hits mostly inhibitors; 420,000 tested, 12% active; further: potency means the concentration at half of the fitted maximal effect; nearly all actives have a fitted effect of over 55% in size
#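 Cell growth measured by CellTiter-Glo luminescence after a minimum 48 h, 37 C compound exposure with 20 nM CPT in Tdp1-knockout DT40 cells stably expressing hTDP1, seeded 400/well; qHTS titration format.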
# TDP1 cell noCPT: qHTS for Inhibitors of human tyrosyl-DNA phosphodiesterase 1 (TDP1): qHTS in cells in absence of CPT | 420,000 tested, 15% active | Potency, µM (top dose mostly 46.2 µM), inactives show at the top dose activity change, negative = growth inhibition, usual class: inhibitors | DT40 Tdp1-/- hTDP1 cells, no CPT, ATP luminescence, 48 h; further: potency means the concentration at half of the fitted maximal effect; nearly all actives have a fitted effect of over 55% in size
#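 Luminescent ATP content (CellTiter-Glo) served as the growth readout. Knockout chicken DT40 cells expressing human TDP1 were exposed to compounds without camptothecin for a minimum 48 hr at 37 °C.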
# HT1080 IDH1KD tx: qHTS for induction of synthetic lethality in tumor cells producing 2HG: qHTS for the HT-1080-IDH1KD cell line; HT-1080 IDH1 knockdown viability, ATP luminescence, 48 h; Potency, µM (doses to about 46.1 µM), inactives show top-dose activity, negative = toxicity, actives largely listed as cytotoxic; 360,000 tested, 2% active; AID 686971, 2013;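 further: potency means the concentration at half of the fitted maximal effect; 0% = DMSO wells and -100% = cell-free medium wells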
#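 Knockdown cells (IDH1KD HT-1080) received compounds 2 h after plating at 750 cells/well and were kept 48 h at 37 °C in 5% FBS RPMI. A CellTiter-Glo luminescence read gave % activity for curve fitting.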
# ELG1 repair inh: qHTS screen for small molecules that inhibit ELG1-dependent DNA repair in human embryonic kidney (HEK293T) cells expressing luciferase-tagged ELG1; HEK293T ELG1-luciferase reporter, luminescence, 16 h; DNA damage induced by 5-fluorouridine; 330,000 tested, 2.3% active; Potency, µM (doses to about 46.1 µM), for the others: top-dose activity change, negative = inhibition, usual class: inhibitors; further: potency means the concentration at half of the fitted maximal effect; nearly all actives have a fitted effect of over 55% in size
#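 In this reporter screen, reduction of luminescence relative to DMSO vehicle indicated activity. Compounds and 5-fluorouridine were added together to 2,000 cells per well, incubated for 16 hr at 37 °C, then developed with ONE-Glo.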
# * hit, by the source's call; ? = inconclusive; nt = no result given; ! = not confirmed by another sample. Unless noted, the call rests on the fitted dose curve; in most records, active means well fitted curve in the direction sought with a large enough effect; inconclusive means small, poorly fitted or top-dose-only effect, or another doubt; inactive means no such curve, though single readings can be large; an effect the other way counts as inactive or inconclusive. Unless noted, on the % scale 0 is the no-effect control and ±100 the full control effect.
SMILES,HT1080-NT tox,IL1B secr inh,DT40 TDP1 CPT,TDP1 cell noCPT,HT1080 IDH1KD tx,ELG1 repair inh
CCn1c2ccccc2c2cc(CN3CCN(Cc4cc(OC)c(O)c(OC)c4)CC3)ccc21,nt,nt,10.3µM*,10.3µM*,nt,nt
CNC(=O)[C@H]1O[C@@H](n2cnc3c(N)ncnc32)[C@H](O)[C@@H]1O,nt,nt,-1.2%,-10.6%,nt,nt
CCCCC(=O)Nc1ccc(OCc2cc(=O)n3ccc(C)cc3n2)cc1,nt,nt,-25.1%,-25.1%,nt,nt
O=C(NCCCc1ccccc1)c1ccc(F)cc1,-4.5%,-16.1,1.2%,-16.4%,0.1%,?
Cc1ccsc1/C=N\NC(=O)CCc1c(C)n[nH]c1C,15.7%,-7.1,-0.6%,-7.7%,-1.5%,-26.0%
Cn1cccc1C1NC(=O)c2c(sc3c2CCC(C(C)(C)C)C3)N1 (stereo not drawn),-8.3%,?,-29.7%,18.4µM*,-1.7%,13.2%
CS(=O)(=O)c1ccc(-c2cnc3c(NC=O)cc(-c4ccsc4)cn23)cc1,2.3%,?,23.1µM*,18.4µM*,-2.0%,nt
CCN(CC)C(=O)c1sc2nc(-c3ccccn3)[nH]c(=O)c2c1C,-10.5%,1.1,23.1µM*,11.6µM*,-16.4%,nt
Cc1c(Cl)c([N+](=O)[O-])nn1CCCC(=O)Nc1c(Cl)cccc1Cl,8.5%,10.3,?,?,9.4%,0.1%
COc1ccc(C2c3c(ncn(CCN4CCOCC4)c3=N)Oc3ccc4ccccc4c32)cc1 (stereo not drawn),-11.8%,?,?,18.4µM*,-12.9%,4.6%
CC(C)N(Cc1nc(-c2ccccc2)no1)S(=O)(=O)c1ccccc1,-8.4%,-20.0,?,?,-5.6%,-29.1%
COc1cccc(CNC(=O)[C@@H]2CCCN2C(=O)[C@@H]2CCCN2C(=O)c2cccc(OC)c2)c1,13.5%,0.0,?,-23.3%,7.4%,nt
CCC1CN(CCNC(=O)c2ccc(N3CCOCC3)cc2)Cc2cc(OC)ccc2O1 (stereo not drawn),nt,nt,-16.4%,-28.6%,nt,nt
CCOC(=O)c1[nH]c(C)c(CCC(=O)Nc2ccccc2OCC)c1C,nt,nt,?,16.4µM*,nt,nt
COc1c(Cl)cc(Cl)cc1C(=O)Nc1ccc(CN2CCOCC2)cc1,-0.2%,-58.2*,16.4µM*,?,2.5%,-19.1%
Cc1cc(Oc2cc(NN3CCCCC3)c([N+](=O)[O-])cc2[N+](=O)[O-])c(C(=O)c2ccccc2)cc1Cl,0.0%,0.7,20.6µM*,?,1.8%,-23.2%
O=C(CSc1nc(-c2ccco2)cc(C(F)(F)F)n1)Nc1ccccc1C(F)(F)F,?,?,?,?,-0.1%,-8.2%
Cc1cn([C@H]2C[C@H](O)[C@@H](CNCc3ccc(CN(C)S(C)(=O)=O)o3)O2)c(=O)[nH]c1=O,2.2%,14.4,4.1%,-0.2%,1.7%,nt
Cc1ccc(Cl)c(NC(=O)COC(=O)c2nn(-c3ccccc3)cc2O)c1Cl,-0.2%,31.7,-23.0%,?,-2.3%,?
CC1(C)c2ccccc2-n2c1cc1oc(=O)cc(O)c1c2=O,-5.8%,12.8,?,20.6µM*,-3.0%,-0.6%
COc1ccc(OCc2ccc(-c3nc(C#N)c(N4CCN(c5cccc(Cl)c5)CC4)o3)o2)cc1,nt,nt,-7.1%,-15.9%,nt,nt
CCOCC(=O)Nc1ccccc1C(=O)O,3.3%,5.6,4.3%,-16.1%,12.4%,3.3%
COc1ccc(Nc2nc(-c3cc4cccc(OC)c4oc3=O)cs2)cc1,-9.3%,12.5,?,20.6µM*,-4.5%,?
Cc1cc(C)c2c(N)c(C(=O)N3CCc4ccccc4C3)sc2n1,2.0%,-11.9,?,29.1µM*,-4.3%,?
Fc1ccc(/C=N/NC(=S)Nc2ccc(Cl)cc2Cl)cc1,?,28.9,7.31µM*,5.17µM*,?,-4.4%
SMILES,HT1080-NT tox,IL1B secr inh,DT40 TDP1 CPT,TDP1 cell noCPT,HT1080 IDH1KD tx,ELG1 repair inh
C=CCNC(=S)NNC(=O)COc1ccc2cc(Br)ccc2c1,-7.6%,?,?,8.2µM*,-18.7%,?
COc1ccc(-n2c3c(cc(-c4nc(-c5ccc(Cl)cc5)cs4)c2=O)C(=O)CC(C)(C)C3)cc1,nt,nt,13.1%,-10.7%,nt,nt
CN(C)C(CNC(=O)c1cc(Br)ccc1Cl)c1ccco1 (stereo not drawn),8.0%,5.2,-1.7%,-21.2%,8.9%,?
CCN(CC)CCCNC(=O)c1cc(Nc2ccc(OC)cc2)nc2ccccc12,-28.0%,-60.4*,18.4µM*,23.1µM*,?,-1.4%
C=Cc1ccc(Cn2c(C)c(CNCc3ccccc3C)c(C(=O)O)c2C)cc1,nt,nt,-16.4%,?,nt,nt
O=C(O)CCCN1C(=O)/C(=C\C(Cl)=C\c2ccccc2)SC1=S,?,-95.4*,18.4µM*,20.6µM*,?,-8.9%
CCCNC(=O)c1cc(S(=O)(=O)N2CCc3ccccc32)cn1C,3.2%,37.2,23.1µM*,18.4µM*,-11.9%,-3.0%
Cn1ncc2c(Nc3ccc4ccccc4c3)ncnc21,?,-17.5,?,?,0.0%,?
O=c1cc(N2CCN(c3ccccc3)CC2)[nH]c(=O)n1Cc1ccc(F)cc1,-6.3%,-4.5,-24.9%,-28.2%,-8.0%,-4.1%
Cc1ccc(NC(=O)c2ccc([N+](=O)[O-])s2)cc1S(=O)(=O)N1CCOCC1,?,42.7,16.4µM*,16.4µM*,20.6µM*,6.51µM*
C=C(C)COc1ccc(-c2[nH]ncc2-c2ccc(OC)c(OC)c2)c(O)c1,7.31µM*,-19.3,1.46µM*,1.64µM*,4.61µM*,20.6µM*
CCn1c(Oc2ccc(F)cc2)nc2c1c(=O)n(C)c(=O)n2C,1.6%,3.2,?,-19.6%,3.4%,8.2µM*
CCOC(=O)N1CCC(NC(=O)c2cc(C(=O)NCc3ccc(F)cc3)ccc2CO)CC1,1.1%,15.6,?,11.6µM*,-1.4%,-14.6%
O=C(Cc1cccs1)Nc1cccc(C(=O)Nc2ccco2)c1,?,-19.8,-6.8%,?,11.2µM*,1.4%
O=C(O)CN=CC1=C(O)CC(c2ccccc2)CC1=O (stereo not drawn),-0.4%,16.0,1.6%,-4.7%,13.2%,7.0%
